# Compound activity deposited in PubChem BioAssay by National Center for Advancing Translational Sciences (NCATS).
# SW480 rerep: inducers of DNA re-replication in SW480 colon cancer cells | SW480 DNA re-replication, Hoechst DNA content imaging, 48 h | Potency, µM (doses to about 46.1 µM), without a hit: top-dose re-replication activation, hits mostly activators | actives 1.8% (n = 340,000) | AID 624297; also: % of control where 0% means no effect; nearly all actives have a fitted effect of over 55% in size
#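 SW480 cells exposed to compounds for 48 hr at 37 C, 5% CO2, then Hoechst-stained 40 min. Nuclear DNA content imaged by fluorescence scanning (405 nm excitation, 500-530 nm emission); re-replication scored as increased high-intensity nuclei.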
# HT1080-NT tox: kills 2HG-producing HT-1080-NT fibrosarcoma cells; HT-1080-NT fibrosarcoma viability, CellTiter-Glo ATP luminescence, 48 h; actives 1.6% (n = 360,000); Potency, µM (series often up to 46.1 µM), for inactives: at the top dose activity, negative = less viability, actives largely listed as cytotoxic; AID 686970;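 also: NT is the 2HG producing partner of a matched IDH1 knockdown line; 0% = DMSO-treated cells and -100% = media-only wells without cells; nearly all actives have a fitted effect of over 55% in size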
#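 Viability by CellTiter-Glo luminescence after 48 h compound exposure at 37C of HT-1080-NT cells (750/well, RPMI, 5% FBS). % activity scaled between DMSO wells and medium-only wells, then curve-fitted and categorized by curve class.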
# HT1080 IDH1KD tx: kills HT-1080 cells with IDH1 knockdown; actives 2% (n = 360,000); HT-1080 IDH1 knockdown viability, ATP luminescence, 48 h; AID 686971; Potency, µM (series often up to 46.1 µM), without a hit: at the highest dose activity, negative = toxicity, most hits filed as cytotoxic;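 also: 0% = DMSO wells and -100% = cell-free medium wells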
#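 CellTiter-Glo luminescence after 48 h compound exposure at 37 degrees C of IDH1-knockdown HT-1080 cells in 5% FBS RPMI. %Activity scaled between DMSO wells and cell-free media wells, with curves fitted and assigned curve classes.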
# KB-V1 cytotox: KB-V1 MDR subline cytotoxicity; KB-V1 MDR cells viability, CellTiter-Glo, 72 h; Potency, µM (top dose mostly 46.1 µM), most hits filed as cytotoxic; actives 3.4% (n = 400,000); also: % is scaled to controls: 0 for no effect and ±100 for the full control effect; nearly all actives have a fitted effect of over 60% in size
#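 Drug-selected KB-V1 cells, grown in DMEM lacking phenol red with 10% FBS, receive compound titrations; after three days at 37 degrees C, surviving cell ATP is quantified by CellTiter-Glo luminescence and responses normalized and curve-fitted.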
# KB-3-1 tox: KB-3-1 parental cell cytotoxicity. KB-3-1 viability, CellTiter-Glo ATP luminescence, 72 h. actives 1.4% (n = 400,000). Potency, µM (doses to about 46.1 µM), most hits filed as cytotoxic; also: % is scaled to controls: 0 for no effect and ±100 for the full control effect; nearly all actives have a fitted effect of over 60% in size
#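 Parental KB-3-1 viability, qHTS format: 72 h compound exposure, 37 °C; CellTiter-Glo; media-only wells and DMSO plates as controls; concentration-effect fits on corrected data.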
# MCF10A rerep: DNA re-replication induction in MCF 10a cells; MCF 10A DNA re-replication, Hoechst nuclear intensity, 48 h; Potency, µM (series often up to 46.1 µM), inactives show top-dose activity, positive = re-replication, most hits filed as activators; actives 2.9% (n = 350,000); also: % of control where 0% means no effect; nearly all actives have a fitted effect of over 50% in size
# * = called active by the depositor; i = inactive; ? = inconclusive; . = not tested or not shown; [ ] = remark or other dose. Rows were chosen to be rich in hits. Some 7.9% of all compounds tested hit in one or more screens of this group. Calls follow the shape of the dose curve; as a rule, active = well fitted curve in the direction sought with a large enough effect; inconclusive = small, poorly fitted or top-dose-only effect, or another doubt; inactive = no such curve, though single readings can be large; an effect the other way counts as inactive or inconclusive. Potency is read from the fitted curve at half-maximal effect.
SMILES,SW480 rerep,HT1080-NT tox,HT1080 IDH1KD tx,KB-V1 cytotox,KB-3-1 tox,MCF10A rerep
CCc1noc(C)c1C(=O)Nc1nc(-c2ccc(OC)cc2)cs1,18.4µM*,-9.3%,-17.4%,i,i,24.6%
Cc1nn(C)c(C)c1N1C(=O)c2cccc3c(N)ccc(c23)C1=O,5.2%,10.2%,5.2%,i,i,13.4%
CC(=O)NC(Cc1ccccc1)C(=O)N1CCN(C(=S)NCC(C)C)CC1 (stereo not given),-14.1%,17.6%,7.0%,i,i,-3.6%
Oc1ccc(Cl)cc1C1=NNC(c2cc(Br)cc3c2OCOC3)C1 (stereo not given),116.3%,-15.9%,-11.0%,i,?,10.8%
O=C(CNc1ccccc1-c1ccccc1)NCc1ccccc1,4.8%,-1.9%,-1.9%,16.4µM*,i,15.0%
COc1cc(/C=C2/SC(=Nc3ccc(O)cc3)NC2=O)cc(OC)c1O,20.6µM*,-26.9%,-9.0%,i,?,?
COc1cccc(CCNC(=O)c2cnc3sc(N4CCCC4)nn3c2=O)c1,.,.,.,i,i,.
CCc1ccc(OCC(=O)NC(NC(=S)Nc2ccccc2OC)C(Cl)(Cl)Cl)cc1 (stereo not given),-2.8%,-9.5%,-14.3%,?,?,?
O=C(/C=C/c1ccco1)NC(=S)Nc1nc(-c2ccc(Cl)cc2)cs1,-1.8%,-1.5%,-7.7%,?,?,20.6µM*
N#Cc1ccc(-c2nc3ccc(Cl)cn3c2Cc2ccccc2)cc1,.,-7.2%,-12.4%,i,i,.
O=C(Nc1nc(-c2ccccc2)cs1)c1cccc([N+](=O)[O-])c1,-2.3%,-8.8%,-13.5%,23.1µM*,i,?
Cc1nnc(NC(=O)CSc2nc(C(C)C)nc3ccccc23)s1,?,-2.4%,19.5%,?,i,2.1%
O=C(COc1ccccc1F)Nc1ccc2oc(-c3cccc(Cl)c3)nc2c1,.,.,.,i,i,.
Cc1ccc(C(=O)N/C(=C/c2ccc(-c3cccc([N+](=O)[O-])c3)o2)C(=O)NC(C)C)cc1,-0.1%,-0.2%,-10.3%,3.66µM*,i,20.0%
O=C(/C=C/c1ccc(S(=O)(=O)N2CCOCC2)cc1)NC(=S)Nc1ccc(Cl)cc1Cl,?,-21.1%,-12.9%,i,i,16.4µM*
COc1ccc(C(=O)NCCn2cc(SCC(=O)NCC3CCCO3)c3ccccc32)cc1 (stereo not given),10.2%,-1.8%,-1.0%,i,i,?
COc1ccccc1Nc1nc(N)nc(-c2oc3ccccc3c2C)n1,7.31µM*,-2.1%,-8.2%,i,i,?
O=c1c2sccc2n(Cc2ccc(F)cc2)c(=O)n1-c1ccc(F)cc1,0.0%,2.7%,13.2%,?,i,-63.6%
C=C(C)CNC(=S)NNC(=O)CCn1c2ccccc2c2ccccc21,?,2.3%,-0.7%,18.4µM*,?,?
CCCCNC(=S)N/N=C/c1cccc(OCC)c1O,-6.9%,28.7%,9.4%,i,i,1.1%
CCOC(=O)c1c(S(=O)(=O)N2CCC(C(=O)Nc3ccc(F)cc3F)CC2)c(C)n(C)c1C,.,.,.,i,i,.
Cc1ccccc1-c1nnc(SCC(=O)NC2CCCCC2)o1,2.5%,17.6%,10.4%,i,i,-3.1%
CC1=C(C(=O)N2CCOCC2)CC(CC(=O)NC2CC2)C(=O)N1CCC1=CCCCC1 (stereo not given),.,8.7%,6.6%,i,i,.
COc1ccc(N2C(=O)CS(=O)(=O)C23C(=O)N(Cc2c(F)cccc2Cl)c2ccccc23)cc1 (stereo not given),.,.,.,i,i,.
Cc1cn(C)c(CC(=O)N2CCN(c3cccc(Cl)c3)CC2)c1C(=O)O,.,.,.,i,i,.
SMILES,SW480 rerep,HT1080-NT tox,HT1080 IDH1KD tx,KB-V1 cytotox,KB-3-1 tox,MCF10A rerep
COc1ccc(CC(=O)NCc2cccc(CNC(=O)Cc3ccc(OC)c(OC)c3)c2)cc1OC,-9.4%,-2.0%,3.6%,i,i,-0.8%
O=C(N/N=C/c1ccco1)c1ccncc1,-13.8%,-1.2%,29.7%,i,i,-3.7%
CCCN(C(=O)Cn1cnc2sc(C)c(S(=O)(=O)N3CCN(c4ncccn4)CC3)c2c1=O)c1cccc(C)c1,.,.,.,i,i,.
CCc1nnc(NC(=O)CSc2nc(C)cc(C)c2C#N)s1,19.6%,1.7%,1.8%,i,i,?
O=C(NCc1ccc(F)cc1)c1cc(C2CCCN(C(=O)c3ccc4c(c3)CCO4)C2)on1 (stereo not given),.,-23.6%,-7.5%,i,i,.
CC(=O)N=c1c(C#N)cc2c(=O)n3ccccc3nc2n1CCCOC(C)C,16.4µM*,0.7%,22.8%,i,i,?
COc1ccc(NC(=O)COc2ccccc2Cc2ccccc2)cc1S(N)(=O)=O,-7.0%,-8.6%,-24.8%,10.3µM*,16.4µM*,5.6%
CC1CCCCN1S(=O)(=O)c1ccc(NC(=O)c2cccs2)cc1 (stereo not given),20.5%,?,-0.6%,?,i,20.6µM*
O=C(Nc1ccccc1)c1cccc(Cn2cc(C(F)(F)F)ccc2=O)c1,-10.2%,2.8%,-5.7%,i,i,-3.5%
Cc1cc(F)ccc1NC(=O)C1CCCN(C(=O)c2cnn(-c3ccccc3)c2-n2cccc2)C1 (stereo not given),.,.,.,i,i,.
CCOCCCn1c(SCC(=O)Nc2ccccc2)nc2ccccc2c1=O,-5.7%,-11.7%,-1.4%,i,i,-3.8%
Cc1ccccc1OCC(=O)NNC(=S)NC(=O)c1ccco1,?,?,8.91µM*,i,?,14.1µM*
COc1ccc2[nH]c(=O)c(CN(C(C)=O)C3CCCCC3)cc2c1,2.5%,22.3%,0.0%,i,i,22.3%
COc1ccc([N+](=O)[O-])cc1Nc1c2ccccc2nc2ccccc12,?,5.17µM*,5.17µM*,i,?,2.91µM*
O=C(c1c(O)c2ccccc2oc1=O)C1CCCCC1,7.0%,?,?,14.6µM*,?,?
COc1ccc(-n2cc(-c3ccccc3)c3c(N4CC(C)OC(C)C4)ncnc32)cc1 (stereo not given),14.5%,?,23.1µM*,?,i,23.1µM*
Oc1cccc(C=NN=C2c3ccccc3-c3ccccc32)c1,-4.8%,-5.6%,-23.5%,18.4µM*,i,?
